For one sequence, binding signal results are on record in paper PMC7862700, “An all-to-all approach to the identification of sequence-specific readers for epigenetic DNA modifications on cytosine”.

What all share (experiment): DAPPL (digital affinity profiling via proximity ligation, sequencing); 10 mM Tris-HCl pH 7.5, 50 mM NaCl, 1 mM DTT, 4% glycerol, room temperature, 30 min; GST-TFs on glutathione beads, 16-mer random dsDNA library, 0.1% formaldehyde crosslink after washing; high values mean tight binding
In one assay the target is T1, FLI1 (Homo sapiens, UniProt Q01543 1-452).
T1 sequence: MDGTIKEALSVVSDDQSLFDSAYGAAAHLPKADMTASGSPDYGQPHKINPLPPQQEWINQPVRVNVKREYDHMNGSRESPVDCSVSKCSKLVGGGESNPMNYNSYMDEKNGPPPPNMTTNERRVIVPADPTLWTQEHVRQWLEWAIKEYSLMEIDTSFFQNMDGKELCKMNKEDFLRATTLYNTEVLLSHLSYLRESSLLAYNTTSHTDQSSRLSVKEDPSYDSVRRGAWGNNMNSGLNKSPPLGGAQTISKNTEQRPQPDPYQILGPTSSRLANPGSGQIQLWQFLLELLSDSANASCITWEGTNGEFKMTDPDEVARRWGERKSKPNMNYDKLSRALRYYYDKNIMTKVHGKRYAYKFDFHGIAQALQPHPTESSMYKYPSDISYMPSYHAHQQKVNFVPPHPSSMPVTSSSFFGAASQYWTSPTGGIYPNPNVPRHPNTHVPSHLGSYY
The following applies: protein: recombinant; tags: N-terminal GST; dsDNA, one strand shown. The method in brief:
(§1)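 The binding signal reported is, for every hexamer, its read frequency for a factor over its read frequency for the tag-only sample. Reads came from pools of yeast-expressed, GST-fused human transcription factors on glutathione beads, barcoded with DNA and mixed with that sample, which were incubated with 200 nmole of a random double-stranded 16-mer DNA library in Tris/NaCl/DTT/glycerol buffer at room temperature for 30 min. After washing, the pools were crosslinked with 0.1% formaldehyde, proximity-ligated with BsaI/T4 ligase for 1 h at 37 °C, PCR-amplified and sequenced on an Illumina NextSeq500.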

For the next assay, the target named is T2, ELK1 (Homo sapiens, UniProt P19419 1-428).
T2 sequence: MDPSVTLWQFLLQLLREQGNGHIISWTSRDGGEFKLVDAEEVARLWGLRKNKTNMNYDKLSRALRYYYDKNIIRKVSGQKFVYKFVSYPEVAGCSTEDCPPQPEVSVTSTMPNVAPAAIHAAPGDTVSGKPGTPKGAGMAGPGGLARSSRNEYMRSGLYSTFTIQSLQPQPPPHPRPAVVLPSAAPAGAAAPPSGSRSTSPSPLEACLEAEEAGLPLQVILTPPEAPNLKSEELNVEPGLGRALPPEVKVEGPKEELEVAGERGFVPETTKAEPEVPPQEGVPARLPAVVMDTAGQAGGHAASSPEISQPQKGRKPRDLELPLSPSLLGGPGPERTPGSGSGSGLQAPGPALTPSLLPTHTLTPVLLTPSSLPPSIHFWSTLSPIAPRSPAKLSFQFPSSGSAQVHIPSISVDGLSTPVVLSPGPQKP
Conditions: protein: recombinant; tags: N-terminal GST; dsDNA, one strand shown. Summed up: as §1

For another assay, the target named is T3, GABPA (Homo sapiens, UniProt Q06546 1-454).
T3 sequence: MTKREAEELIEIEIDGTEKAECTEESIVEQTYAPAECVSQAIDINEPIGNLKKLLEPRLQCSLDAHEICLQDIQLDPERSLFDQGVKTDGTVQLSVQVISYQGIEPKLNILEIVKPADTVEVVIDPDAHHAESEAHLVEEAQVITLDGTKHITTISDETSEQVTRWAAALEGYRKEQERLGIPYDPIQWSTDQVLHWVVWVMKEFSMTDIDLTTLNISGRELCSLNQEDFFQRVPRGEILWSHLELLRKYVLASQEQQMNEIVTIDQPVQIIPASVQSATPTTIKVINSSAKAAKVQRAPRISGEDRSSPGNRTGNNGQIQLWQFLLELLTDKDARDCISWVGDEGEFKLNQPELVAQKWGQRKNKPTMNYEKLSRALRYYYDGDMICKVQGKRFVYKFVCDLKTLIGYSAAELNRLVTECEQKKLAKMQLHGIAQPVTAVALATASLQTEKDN
Conditions: protein: recombinant; tags: N-terminal GST; dsDNA, one strand shown. Summed up: as §1

The next assay has as its target T4, ERG (Homo sapiens, UniProt P11308 1-479).
T4 sequence: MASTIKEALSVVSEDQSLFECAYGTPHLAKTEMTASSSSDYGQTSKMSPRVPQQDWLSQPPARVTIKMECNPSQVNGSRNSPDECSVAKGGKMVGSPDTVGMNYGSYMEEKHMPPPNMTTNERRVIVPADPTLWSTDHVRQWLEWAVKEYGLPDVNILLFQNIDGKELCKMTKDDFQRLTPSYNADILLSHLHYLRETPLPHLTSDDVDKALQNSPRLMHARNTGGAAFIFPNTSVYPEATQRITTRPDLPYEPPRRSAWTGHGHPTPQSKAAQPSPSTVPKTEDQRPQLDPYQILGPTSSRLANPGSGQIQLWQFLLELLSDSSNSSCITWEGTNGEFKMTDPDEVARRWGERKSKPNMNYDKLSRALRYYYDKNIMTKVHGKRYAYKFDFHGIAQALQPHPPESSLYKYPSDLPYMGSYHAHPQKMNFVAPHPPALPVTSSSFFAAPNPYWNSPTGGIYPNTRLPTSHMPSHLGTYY
The following applies: protein: recombinant; tags: N-terminal GST; dsDNA, one strand shown. Summed up:
as §1

In a further assay the target is ELF1 (Homo sapiens, UniProt P32519 1-619). Conditions: protein: recombinant; tags: N-terminal GST; dsDNA, one strand shown. The method in brief: as §1
Sequence of ELF1 (P32519 whole entry): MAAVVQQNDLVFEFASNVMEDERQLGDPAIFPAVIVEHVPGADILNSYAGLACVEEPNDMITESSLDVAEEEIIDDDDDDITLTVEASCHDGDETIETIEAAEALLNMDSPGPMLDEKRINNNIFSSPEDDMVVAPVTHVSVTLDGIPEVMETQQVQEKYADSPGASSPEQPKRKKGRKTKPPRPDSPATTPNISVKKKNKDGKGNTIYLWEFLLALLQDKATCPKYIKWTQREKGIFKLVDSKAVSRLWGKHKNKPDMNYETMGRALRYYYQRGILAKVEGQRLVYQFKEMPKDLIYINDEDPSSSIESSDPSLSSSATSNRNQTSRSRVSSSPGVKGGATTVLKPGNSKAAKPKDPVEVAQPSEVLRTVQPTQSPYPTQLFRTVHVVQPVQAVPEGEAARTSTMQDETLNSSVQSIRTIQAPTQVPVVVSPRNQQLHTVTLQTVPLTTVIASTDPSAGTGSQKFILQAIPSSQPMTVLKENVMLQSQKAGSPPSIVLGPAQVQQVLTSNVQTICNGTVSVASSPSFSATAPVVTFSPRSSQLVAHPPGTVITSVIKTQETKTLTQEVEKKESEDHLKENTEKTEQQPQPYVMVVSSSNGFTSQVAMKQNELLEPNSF
Another assay concerns the target T5, EHF (Homo sapiens, UniProt Q9NZC4 1-300).
T5 sequence: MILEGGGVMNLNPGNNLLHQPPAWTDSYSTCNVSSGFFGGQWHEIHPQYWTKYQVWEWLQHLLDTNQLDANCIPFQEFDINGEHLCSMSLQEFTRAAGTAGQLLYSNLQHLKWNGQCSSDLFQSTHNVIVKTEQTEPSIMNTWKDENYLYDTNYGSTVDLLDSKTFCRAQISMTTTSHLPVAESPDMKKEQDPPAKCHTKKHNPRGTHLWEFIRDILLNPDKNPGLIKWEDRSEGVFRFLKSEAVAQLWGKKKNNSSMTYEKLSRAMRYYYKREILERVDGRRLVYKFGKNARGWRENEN
The following applies: protein: recombinant; tags: N-terminal GST; dsDNA, one strand shown. Summed up: as §1

Another assay concerns the target SPI1 (Homo sapiens, UniProt P17947 1-270). Conditions: protein: recombinant; tags: N-terminal GST; dsDNA, one strand shown. The method in brief: as §1
A further assay has as its target SPIB (Homo sapiens, UniProt Q01892 1-262). Conditions: protein: recombinant; tags: N-terminal GST; dsDNA, one strand shown. Summed up: as §1
The target of a further assay is T6, ELK3 (Homo sapiens, UniProt P41970 1-407).
T6 sequence: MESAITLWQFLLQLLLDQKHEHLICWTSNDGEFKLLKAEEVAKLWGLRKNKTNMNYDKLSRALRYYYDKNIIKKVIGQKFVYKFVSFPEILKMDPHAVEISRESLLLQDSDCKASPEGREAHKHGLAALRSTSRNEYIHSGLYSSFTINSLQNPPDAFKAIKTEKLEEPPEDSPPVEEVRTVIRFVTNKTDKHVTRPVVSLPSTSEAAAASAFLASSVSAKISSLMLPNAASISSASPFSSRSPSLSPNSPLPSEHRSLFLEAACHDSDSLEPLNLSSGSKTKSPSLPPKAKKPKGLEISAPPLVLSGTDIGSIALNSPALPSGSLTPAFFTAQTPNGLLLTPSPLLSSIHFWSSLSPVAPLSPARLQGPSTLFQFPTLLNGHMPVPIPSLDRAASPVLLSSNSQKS
Conditions: protein: recombinant; tags: N-terminal GST; dsDNA, one strand shown. The method in brief:
as §1

Another assay addresses T7, FEV (Homo sapiens, UniProt Q99581 1-238).
T7 sequence: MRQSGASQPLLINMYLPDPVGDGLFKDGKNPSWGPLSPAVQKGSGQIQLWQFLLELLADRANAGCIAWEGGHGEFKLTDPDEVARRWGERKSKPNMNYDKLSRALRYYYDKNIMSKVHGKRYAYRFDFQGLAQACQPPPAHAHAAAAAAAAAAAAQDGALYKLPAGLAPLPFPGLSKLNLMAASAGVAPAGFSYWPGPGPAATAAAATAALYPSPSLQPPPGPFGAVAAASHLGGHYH
Conditions: protein: recombinant; tags: N-terminal GST; dsDNA, one strand shown. The method in brief:
as §1

In a further assay the target is ETV5 (Homo sapiens, UniProt P41161 1-510). The following applies: protein: recombinant; tags: N-terminal GST; dsDNA, one strand shown. Summed up:
as §1

The target of the next assay is HSF1 (Homo sapiens, UniProt Q00613 1-529). The following applies: protein: recombinant; tags: N-terminal GST; chain copies: 3; dsDNA, one strand shown. The method in brief: as §1
Sequence of HSF1 (Q00613 whole entry): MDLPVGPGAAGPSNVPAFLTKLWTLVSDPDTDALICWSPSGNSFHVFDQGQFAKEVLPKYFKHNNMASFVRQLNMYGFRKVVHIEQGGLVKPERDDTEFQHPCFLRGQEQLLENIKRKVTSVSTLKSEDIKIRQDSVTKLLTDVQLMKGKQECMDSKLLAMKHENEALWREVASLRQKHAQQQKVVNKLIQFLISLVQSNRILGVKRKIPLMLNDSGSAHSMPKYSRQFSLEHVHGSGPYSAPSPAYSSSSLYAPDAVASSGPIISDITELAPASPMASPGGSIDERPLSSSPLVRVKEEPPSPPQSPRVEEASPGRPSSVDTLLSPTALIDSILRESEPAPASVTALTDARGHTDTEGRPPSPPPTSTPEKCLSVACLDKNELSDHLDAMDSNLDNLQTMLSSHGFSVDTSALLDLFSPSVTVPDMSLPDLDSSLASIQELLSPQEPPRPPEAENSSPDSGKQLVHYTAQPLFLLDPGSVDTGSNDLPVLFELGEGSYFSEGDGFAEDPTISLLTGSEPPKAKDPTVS
In another assay the target is T8, SPIC (Homo sapiens, UniProt Q8N5J4 1-248).
T8 sequence: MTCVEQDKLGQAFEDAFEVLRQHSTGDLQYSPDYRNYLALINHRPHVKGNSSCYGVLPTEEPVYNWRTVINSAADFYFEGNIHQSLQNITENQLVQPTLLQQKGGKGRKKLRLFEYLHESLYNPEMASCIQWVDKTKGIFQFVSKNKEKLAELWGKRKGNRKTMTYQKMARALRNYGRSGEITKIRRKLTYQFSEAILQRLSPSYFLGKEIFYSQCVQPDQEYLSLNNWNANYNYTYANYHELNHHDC
The following applies: protein: recombinant; tags: N-terminal GST; dsDNA, one strand shown. Summed up: as §1

Another assay concerns the target ELF4 (Homo sapiens, UniProt Q99607 1-663). The following applies: protein: recombinant; tags: N-terminal GST; dsDNA, one strand shown. The method in brief:
as §1

The next assay concerns the target T9, ELK4 (Homo sapiens, UniProt P28324-2 1-405).
T9 sequence: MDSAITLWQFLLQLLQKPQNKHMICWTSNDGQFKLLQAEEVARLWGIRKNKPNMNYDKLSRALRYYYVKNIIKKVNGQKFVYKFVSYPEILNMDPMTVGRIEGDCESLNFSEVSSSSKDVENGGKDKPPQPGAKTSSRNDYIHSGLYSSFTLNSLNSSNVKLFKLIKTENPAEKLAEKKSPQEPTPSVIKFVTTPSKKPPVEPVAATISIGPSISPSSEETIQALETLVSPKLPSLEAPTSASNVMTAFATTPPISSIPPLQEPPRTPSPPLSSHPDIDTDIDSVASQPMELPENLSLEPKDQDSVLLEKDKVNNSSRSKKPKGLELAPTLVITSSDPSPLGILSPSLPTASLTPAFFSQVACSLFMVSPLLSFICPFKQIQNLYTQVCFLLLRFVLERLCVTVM
The following applies: protein: recombinant; tags: N-terminal GST; dsDNA, one strand shown. Summed up:
as §1

The next assay concerns the target T10, ETV2 (Homo sapiens, UniProt O00321 1-342).
T10 sequence: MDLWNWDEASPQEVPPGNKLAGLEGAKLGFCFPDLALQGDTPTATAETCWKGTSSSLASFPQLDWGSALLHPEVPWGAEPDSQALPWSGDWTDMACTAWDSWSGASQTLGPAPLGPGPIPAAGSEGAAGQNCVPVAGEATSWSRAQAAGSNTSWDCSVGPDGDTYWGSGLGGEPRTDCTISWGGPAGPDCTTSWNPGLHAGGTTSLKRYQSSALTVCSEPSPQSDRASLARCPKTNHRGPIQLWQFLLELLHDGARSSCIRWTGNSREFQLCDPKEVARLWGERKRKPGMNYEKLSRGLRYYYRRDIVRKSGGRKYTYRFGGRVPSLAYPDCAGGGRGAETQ
Conditions: protein: recombinant; tags: N-terminal GST; dsDNA, one strand shown. Summed up: as §1

For the next assay, the target named is CRX (Homo sapiens, UniProt O43186 1-299). Conditions: protein: recombinant; tags: N-terminal GST; dsDNA, one strand shown. Summed up:
as §1

A further assay concerns the target ETV1 (Homo sapiens, UniProt P50549 1-477). The following applies: protein: recombinant; tags: N-terminal GST; dsDNA, one strand shown. The method in brief: as §1

Sequence of ETV5 (P41161 whole entry): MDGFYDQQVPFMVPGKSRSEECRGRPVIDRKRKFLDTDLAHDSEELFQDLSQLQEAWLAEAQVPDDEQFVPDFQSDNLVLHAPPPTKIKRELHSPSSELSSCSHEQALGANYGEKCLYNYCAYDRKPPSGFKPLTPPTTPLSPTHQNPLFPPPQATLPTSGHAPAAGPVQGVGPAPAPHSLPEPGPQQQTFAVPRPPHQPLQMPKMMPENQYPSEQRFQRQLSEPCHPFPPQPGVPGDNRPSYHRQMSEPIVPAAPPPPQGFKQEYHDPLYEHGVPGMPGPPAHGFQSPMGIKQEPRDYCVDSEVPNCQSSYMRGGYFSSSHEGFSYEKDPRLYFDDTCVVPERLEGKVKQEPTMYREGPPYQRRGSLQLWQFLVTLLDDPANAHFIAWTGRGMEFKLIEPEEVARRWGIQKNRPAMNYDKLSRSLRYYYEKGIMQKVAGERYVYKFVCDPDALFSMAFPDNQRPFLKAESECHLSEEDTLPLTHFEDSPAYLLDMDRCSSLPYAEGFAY
Sequence of ETV1 (P50549 whole entry): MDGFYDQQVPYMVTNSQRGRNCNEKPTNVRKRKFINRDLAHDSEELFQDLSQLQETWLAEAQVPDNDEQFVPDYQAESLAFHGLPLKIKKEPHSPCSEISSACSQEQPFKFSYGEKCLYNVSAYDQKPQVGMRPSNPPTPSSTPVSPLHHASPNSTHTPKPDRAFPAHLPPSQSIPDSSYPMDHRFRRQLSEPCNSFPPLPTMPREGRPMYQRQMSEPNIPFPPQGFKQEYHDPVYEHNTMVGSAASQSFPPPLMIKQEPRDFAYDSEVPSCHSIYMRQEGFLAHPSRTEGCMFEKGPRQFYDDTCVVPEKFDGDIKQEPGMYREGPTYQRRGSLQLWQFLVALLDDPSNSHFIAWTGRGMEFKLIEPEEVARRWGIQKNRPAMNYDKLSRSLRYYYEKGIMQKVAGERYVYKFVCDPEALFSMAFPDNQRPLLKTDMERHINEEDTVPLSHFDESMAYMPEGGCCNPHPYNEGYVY
Sequence of ELF4 (Q99607 whole entry): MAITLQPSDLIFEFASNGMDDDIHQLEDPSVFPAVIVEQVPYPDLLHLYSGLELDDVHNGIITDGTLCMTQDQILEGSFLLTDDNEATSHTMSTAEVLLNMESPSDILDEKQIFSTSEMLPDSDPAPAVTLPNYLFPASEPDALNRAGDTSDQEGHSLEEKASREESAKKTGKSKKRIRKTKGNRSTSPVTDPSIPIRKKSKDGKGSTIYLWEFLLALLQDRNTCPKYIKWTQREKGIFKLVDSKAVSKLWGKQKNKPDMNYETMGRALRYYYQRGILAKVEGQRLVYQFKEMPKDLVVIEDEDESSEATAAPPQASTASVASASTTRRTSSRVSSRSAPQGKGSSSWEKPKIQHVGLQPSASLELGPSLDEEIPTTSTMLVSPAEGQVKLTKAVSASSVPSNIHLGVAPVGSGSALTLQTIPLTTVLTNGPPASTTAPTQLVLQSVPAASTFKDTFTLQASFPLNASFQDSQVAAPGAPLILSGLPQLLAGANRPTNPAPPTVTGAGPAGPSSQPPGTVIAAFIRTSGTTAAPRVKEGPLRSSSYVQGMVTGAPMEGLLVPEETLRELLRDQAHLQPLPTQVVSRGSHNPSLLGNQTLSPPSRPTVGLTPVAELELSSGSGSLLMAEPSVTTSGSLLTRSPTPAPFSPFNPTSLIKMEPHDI
Sequence of CRX (O43186 whole entry): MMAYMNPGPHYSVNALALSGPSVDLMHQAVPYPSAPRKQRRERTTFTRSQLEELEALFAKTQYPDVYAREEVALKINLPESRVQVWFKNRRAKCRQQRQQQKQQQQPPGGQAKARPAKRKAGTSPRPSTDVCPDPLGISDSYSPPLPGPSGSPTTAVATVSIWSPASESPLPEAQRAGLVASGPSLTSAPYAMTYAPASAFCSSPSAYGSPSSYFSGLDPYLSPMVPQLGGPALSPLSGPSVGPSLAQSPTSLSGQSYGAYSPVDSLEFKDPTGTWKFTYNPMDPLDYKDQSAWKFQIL
Sequence of SPIB (Q01892 whole entry): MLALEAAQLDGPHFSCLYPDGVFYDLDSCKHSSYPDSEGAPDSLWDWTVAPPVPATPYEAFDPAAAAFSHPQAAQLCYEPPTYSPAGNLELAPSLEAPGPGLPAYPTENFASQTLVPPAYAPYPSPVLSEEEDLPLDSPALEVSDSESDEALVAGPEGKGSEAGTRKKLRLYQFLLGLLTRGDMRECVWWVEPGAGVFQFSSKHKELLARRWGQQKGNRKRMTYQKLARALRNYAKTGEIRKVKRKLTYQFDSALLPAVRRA

Consider TCTGTA, for which the binding signal with FLI1 is 1.23 fold enrichment (6-mer frequency, TF over GST control); with ELK1 it was 1.19 fold enrichment (6-mer frequency, TF over GST control); with GABPA, 1.2 fold enrichment (6-mer frequency, TF over GST control); with ERG, 1.11 fold enrichment (6-mer frequency, TF over GST control); in the assay with ELF1, 1.18 fold enrichment (6-mer frequency, TF over GST control); with EHF, 1.15 fold enrichment (6-mer frequency, TF over GST control). Besides, the binding signal is 1.16 fold enrichment (6-mer frequency, TF over GST control) with SPI1; 1.19 fold enrichment (6-mer frequency, TF over GST control) with SPIB; 1.2 fold enrichment (6-mer frequency, TF over GST control) with ELK3; 1.24 fold enrichment (6-mer frequency, TF over GST control) with FEV; 1.19 fold enrichment (6-mer frequency, TF over GST control) in the assay with ETV5; 1.31 fold enrichment (6-mer frequency, TF over GST control) with HSF1. Besides, the binding signal in the assay with SPIC is 1.39 fold enrichment (6-mer frequency, TF over GST control); with ELF4, 1.18 fold enrichment (6-mer frequency, TF over GST control); in the assay with ELK4, 1.3 fold enrichment (6-mer frequency, TF over GST control); with ETV2 it was 1.28 fold enrichment (6-mer frequency, TF over GST control); with CRX, 1.34 fold enrichment (6-mer frequency, TF over GST control); with ETV1, 1.28 fold enrichment (6-mer frequency, TF over GST control).
